GLP-1R agonist = GLP-1 receptor (human) agonism; HEK293 GLP-1R CRE-luciferase, luminescence, 4-6 h; cells express a hypersensitive GLP-1R form; Potency, µM (highest dose often 45.6 µM), without a hit: at the top dose activation, most hits filed as activators; 0.007% of 380,000 active; also: % of control where 0% means no effect
Target sequence (P43220 whole entry, looked up): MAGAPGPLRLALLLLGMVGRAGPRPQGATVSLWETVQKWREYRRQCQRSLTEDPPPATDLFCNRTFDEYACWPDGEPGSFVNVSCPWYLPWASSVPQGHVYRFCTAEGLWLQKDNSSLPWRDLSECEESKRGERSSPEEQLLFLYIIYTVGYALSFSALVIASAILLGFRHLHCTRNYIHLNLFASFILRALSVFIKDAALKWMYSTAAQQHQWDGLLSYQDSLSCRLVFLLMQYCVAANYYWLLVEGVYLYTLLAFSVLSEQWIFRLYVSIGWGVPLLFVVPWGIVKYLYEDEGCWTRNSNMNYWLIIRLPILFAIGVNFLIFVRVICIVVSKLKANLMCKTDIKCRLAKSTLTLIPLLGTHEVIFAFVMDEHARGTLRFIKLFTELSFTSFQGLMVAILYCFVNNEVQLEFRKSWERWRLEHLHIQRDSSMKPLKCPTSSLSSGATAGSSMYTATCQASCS
GLP1R inv ag = acts as inverse agonist at human GLP-1 receptor; P43220; HEK293 GLP-1R CRE-luciferase, luminescence, 24 h; GLP-1R form is constitutively active; Potency, µM (titrated, usually from 38.3 µM), for the others: at the top dose activity change, negative = inhibition, actives largely listed as inhibitors; 1.6% of 410,000 active; AID 624417; also: % is scaled to controls: 0 for no effect and ±100 for the full control effect; nearly all actives have a fitted effect of over 55% in size
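HEK293 cells stably co-expressing a cAMP-responsive luciferase reporter and constitutively active GLP-1R were seeded, incubated 12 h, then exposed to compounds for 24 h at 37 C. Luminescence was read 12 min after detection reagent; inverse agonists lower signal.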
ATXN2 expr inh = reduces ATXN2 reporter expression in HEK-293 cells; HEK-293 ATXN2-luciferase reporter, luminescence, 24 h; Potency, µM (series often up to 57 µM), for the others: at the top dose activity change, negative = inhibition, actives largely listed as inhibitors; 0.72% of 360,000 active; AID 1745845; also: % is scaled to controls: 0 for no effect and ±100 for the full control effect; nearly all actives have a fitted effect of over 55% in size
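qHTS (up to 57 uM final) was run with 24 h compound exposure of reporter cells at 37 °C. Each well was multiplexed: SteadyGlo luminescence measured ATXN2-luciferase expression after a fluorogenic Gly-Phe-AFC viability readout (25 uM final).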
S2 tox = cell viability loss in ATXN counter-screen; S2 cells (HEK-293 line with an ATXN2-luciferase reporter) viability, CellTiter-Fluor protease fluorescence, 24 h; Potency, µM (top dose mostly 56.7 µM), usual class: cytotoxic; 0.49% of 400,000 active; also: nearly all actives have a fitted effect of over 40% in size
HepG2 viability = HepG2 cytotoxicity, counter-screen for TGF-b inhibitors; HepG2 CAGA-GFP viability, ATP luminescence, 18 h; 0.76% of 410,000 active; Potency, µM (titrated, usually from 46.1 µM), for inactives: at the top dose activity change, negative = cytotoxicity, usual class: cytotoxic
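HepG2 CAGA-GFP cells (1000/well, DMEM with 1% FBS) received compound, then TGF-beta at 500 pg/mL final, and were incubated 18 hours at 37 degrees C. Viability was read by CellTiter-Glo luminescence. Media-only wells were set as complete cell-killing and DMSO as no toxicity.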
TGFb inhibitor = blocks TGF-b signaling; 1.2% of 410,000 active; HepG2 CAGA-GFP TGF-b/SMAD3 reporter, GFP fluorescence, 18 h; TGF-beta stimulated, 500 pg/mL final; Potency, µM (top dose mostly 46.1 µM), for inactives: at the highest dose activity, negative = inhibition, usual class: inhibitors; also: % is scaled to controls: 0 for no effect and ±100 for the full control effect; nearly all actives have a fitted effect of over 65% in size
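HEPG2 CAGA-GFP cells (1000/well, DMEM with 1% FBS) were pre-incubated 2 h at 37 degrees C, given compound by pin tool, then stimulated with TGF-beta at 500 pg/mL final for 18 h before per-cell GFP fluorescence imaging.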
Numbers without * were called inactive; i = inactive; u = inconclusive; x = no result shown. Shown are actives, neighbours in structure and some others; about 3.7% of the full set was active somewhere. Calls follow the shape of the dose curve; as a rule, active = well fitted curve in the direction sought with a large enough effect; inconclusive = small, poorly fitted or top-dose-only effect, or another doubt; inactive = no such curve, though single readings can be large; an effect the other way counts as inactive or inconclusive. Potency is read from the fitted curve at half-maximal effect.

SMILES	GLP-1R agonist	GLP1R inv ag	ATXN2 expr inh	S2 tox	HepG2 viability	TGFb inhibitor
O=C(Nc1cccc(-c2csc(Nc3ccccc3)n2)c1)c1ccccc1	-5.4%	8.91µM*	-38.3%	u	-31.9%	u
Clc1cccc(-n2cc(-c3ccccc3)c3c(NC4CCCC4)ncnc32)c1	x	-0.9%	x	x	-4.0%	3.5%
COc1cc2c(cc1OC)C(c1ccc(Cl)cc1)N(c1cccc(C#N)c1)C(=O)C2 (stereo not given)	x	0.6%	-22.1%	i	-21.5%	3.3%
Clc1cccc[n+]1CCc1ccccc1	x	x	x	x	-2.0%	-20.4%
O=C(O)c1ccc(Nc2ncc3c(n2)-c2ccc(Cl)cc2C(c2c(F)cccc2F)=NC3)cc1	x	x	-3.0%	x	x	x
CC(=O)/C=C/C=C1/C2CCC(C2)C1(C)C (stereo not given)	x	x	-4.8%	i	x	x
CCOC(=O)c1c(C)n(CCNC(C)=O)c2ccc(OC)cc12	1.6%	23.6%	6.6%	i	-16.8%	-1.6%
O=C(/C=C/c1ccccc1)CCN1CCCCC1	-6.9%	u	u	u	20µM*	11.2µM*
Clc1ccc(-c2nc3cnccn3c2Nc2ccc3c(c2)OCO3)cc1	7.1%	u	-27.5%	i	-27.2%	u
CCCN1CCC(NCc2cn(C)nc2-c2ccc(Oc3ccccc3)cc2)CC1	11.5%	u	x	u	1.26µM*	u
O=C(Nc1ccccc1)N1CCCN(c2ccc(C(F)(F)F)cc2[N+](=O)[O-])CC1	3.4%	7.94µM*	-23.3%	i	10.9%	16.8%
Cc1ccc(OCC(O)CNC(C)c2ccccc2)cc1C (stereo not given)	0.9%	5.01µM*	x	i	-40.1%	u
Cc1ccccc1OCC(O)CN(Cc1ccccc1O)C1CCCCC1 (stereo not given)	4.2%	11.2µM*	-18.5%	u	-56.3%	u
O=C(N/N=C/c1ccc([N+](=O)[O-])o1)c1sc2ccccc2c1Cl	-6.4%	u	x	31.6µM*	-185.7%	u
CCc1cc2c(cc3c(=O)n(CC(=O)NC4CCCCC4)ncn32)s1	x	1.9%	x	x	3.5%	-21.6%
COc1ccc(Cl)cc1NS(=O)(=O)c1ccc(OC)c(OC)c1	-8.4%	-2.0%	-3.2%	i	-2.5%	-21.3%
Cc1ccc(S(=O)(=O)N2CCCc3cc(NS(=O)(=O)c4cccc(Cl)c4)ccc32)cc1	x	u	u	u	-16.2%	10µM*
O=C(CN1CCCC1)Nc1ccc(-c2nc3cc(NC(=O)CN4CCCC4)ccc3o2)cc1	-11.9%	10.8%	u	12.6µM*	-35.6%	u
O=C(Nc1ccc(Cl)cc1)N1CCN(c2ccc3nnc(-c4ccc(F)cc4)n3n2)CC1	-2.5%	u	u	u	-26.5%	14.1µM*
S=C1NCN(Cc2ccco2)CN1	-2.9%	-11.0%	-3.1%	x	0.2%	u
COc1cc(O)ccc1CN1CCc2nnc(C(C)NC(=O)c3cc(F)ccc3F)n2CC1 (stereo not given)	x	x	x	i	x	x
Cc1ccc(CNc2ncnc3onc(C)c23)cc1	-3.0%	-7.6%	-24.3%	i	-26.0%	1.4%
O=C(Nc1ccc(-c2nc3ccccc3o2)cc1)c1cc(-n2cnnc2)ccc1Cl	-14.7%	-1.6%	u	u	-34.5%	-16.4%
c1cncc(OC2CCN(Cc3ccc4c(c3)CN(Cc3ccc5c(c3)OCO5)CCO4)CC2)c1	x	x	x	i	x	x
O=C(Nc1ccc(C(F)(F)F)cc1)c1cc(S(=O)(=O)NCC2COc3ccccc3O2)ccc1F (stereo not given)	-13.6%	u	-17.0%	i	17.8µM*	-1.4%

Assay outcomes: PubChem BioAssay, National Center for Advancing Translational Sciences (NCATS)
